Data on 75 compounds can be found in PubChem BioAssay AID1318 (The Scripps Research Institute Molecular Screening Center, 2008).

The campaign covered roughly 1,200 compounds. About 160 (13%) were called active.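 The calls were made as follows: active = activation above the solvent-only control well mean plus 3 SD, set per screening run (cut at about 120% in these data); inactive = the rest.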 A selection follows.

The assay in a line: enhancement of STAT1-driven transcription – cell-based, NIH 3T3, luciferase luminescence, IFN-gamma, counter-screen for STAT3 activator project (AID 1318).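 Also: 100% = IFN-gamma with DMSO median signal so 100% means no change.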 The following applies: NIH 3T3 STAT1-luciferase reporter, at 5.7 µM, stronger effect = higher value. On the technique in general: The purpose of a counterscreen is to sort out artefacts and off-target activity.
As for `NC(=O)CSc1c[nH]c2ccccc12`, the activation (% of control) is 99.4% (inactive).

On to `COc1ccc(Cl)cc1NC(=O)c1oc(C)nc1C`, for which the activation (% of control) was 98.8% (inactive).

As for `N#Cc1ccccc1NC(=O)COc1c(Br)cc(Br)c2cccnc12`, the activation (% of control) is 85.6% (inactive).

On to `Cc1cccc(C(=O)Nc2nnc(Cc3c[nH]c4ccccc34)s2)c1`, for which the activation (% of control) is 92.4% (inactive).

On to `CCOC(=O)C1CCN(c2ncnc3c2oc2ccc(Br)cc23)CC1`, for which the activation (% of control) was 92.6% (inactive).

As for `COc1ccccc1N1CCN(C(=O)c2cc3c(-c4ccc(Cl)cc4)nn(C)c3s2)CC1`, the activation (% of control) is 93.1% (inactive).

Regarding `Cc1ccc(NC(=O)c2cc([N+](=O)[O-])ccc2Cl)c(O)c1`, the activation (% of control) was 99.1% (inactive).

Take `C=CCCC(=O)Nc1nc(C)c(-c2csc(Nc3ccc(Cl)cc3)n2)s1`: the activation (% of control) was 104% (inactive).

In the case of `CCOC(=O)CN(C)Cc1c[nH]c2ccccc12`, the activation (% of control) was 88.5% (inactive).

`COC(=O)c1[nH]c2cccc(C)c2c1NC(=O)CN1CCCc2ccccc21`: the activation (% of control) was 93.5% (inactive).

In the case of `CCn1c(SCC(=O)N/N=C/C=C/c2ccccc2[N+](=O)[O-])nnc1-c1ccccc1`, the activation (% of control) is 89.9% (inactive).

Take `O=C(C1CCN(S(=O)(=O)Cc2ccccc2)CC1)N1CCCc2ccccc21`: the activation (% of control) is 105% (inactive).

Turning to `COc1ccc(C)cc1NC(=O)c1[nH]c(C)c(C(C)=O)c1C`, the activation (% of control) was 100% (inactive).

Turning to `CSc1nc(N(C)NC(=O)c2cccc(C)c2)c2ccccc2n1`, the activation (% of control) is 107% (inactive).

Turning to `Cc1ccc(N=Nc2c(C)[nH]n(-c3ccccc3)c2=O)cc1`, the activation (% of control) was 106% (inactive).

On to `CC(C)CNC(=O)COC(=O)/C=C/c1ccccc1[N+](=O)[O-]`, for which the activation (% of control) was 89.1% (inactive).

For `O=C(Nc1cc(C(F)(F)F)ccc1Cl)c1cc(C2CC2)on1`, the activation (% of control) is 98.3% (inactive).

As for `COC(=O)c1[nH]c2ccccc2c1NC(=O)CN1CCCc2ccccc21`, the activation (% of control) was 106% (inactive).

As to `O=[N+]([O-])c1ccc(N2CCN(S(=O)(=O)c3ccc4ccccc4c3)CC2)cc1NCc1ccco1`, the activation (% of control) was 110% (inactive).

With `Cc1ccc(/C=N/NC(=O)COc2ccccc2-c2ccccc2)cc1`, the activation (% of control) is 114% (inactive).

With `Cc1cccc(C(=O)N2CCc3c([nH]c4ccccc34)C2CC(C)C)n1` (stereo not given), the activation (% of control) is 118% (inactive).

In the case of `O=C1CCCN1CCCNc1ncnc2c1[nH]c1ccccc12`, the activation (% of control) is 82.6% (inactive).

With `CCNCc1cc2cc(C)ccc2[nH]c1=O`, the activation (% of control) was 98.7% (inactive).

With `CN1CCN(c2ccc([N+](=O)[O-])c(Sc3nc4ccccc4[nH]3)c2)CC1`, the activation (% of control) was 96.2% (inactive).

Take `Cn1cccc1C(=O)Nc1nccs1`: the activation (% of control) is 104% (inactive).

As to `CCOC(=O)c1c(-c2cccc(C)c2)csc1NC(=O)c1c(-c2ccccc2)noc1C`, the activation (% of control) was 117% (inactive).

As for `COc1ccc(/C=N/Nc2ncnc3sc4c(c23)CCCC4)cc1O`, the activation (% of control) is 139% (active).

Consider `O=C(Cc1c[nH]c2ccccc12)OCCOC(=O)Cc1c[nH]c2ccccc12`, for which the activation (% of control) is 94.1% (inactive).

As to `C/C(=N\NC(=O)CNc1cccc2ccccc12)c1ccc(Br)s1`, the activation (% of control) was 92.6% (inactive).

Turning to `COc1ccc(C2c3[nH]c4ccccc4c3CCN2CCCn2cccn2)cc1C` (stereo not given), the activation (% of control) is 95.6% (inactive).

As to `COc1cccc(NC(=S)C(C#N)=C2N(C)c3ccccc3N2C)c1`, the activation (% of control) is 103% (inactive).

Consider `OC(COc1ccc2ccccc2c1)CN1CCOCC1` (stereo not given), for which the activation (% of control) is 118% (inactive).

In the case of `CN1C(=O)/C(=C\c2cc(Br)cs2)c2ccccc21`, the activation (% of control) was 116% (inactive).

Consider `Oc1c(C=Nc2cccc3nsnc23)ccc2ccccc12`, for which the activation (% of control) is 95.4% (inactive).

As for `O=C(O)CS/C(=C\c1ccc(F)cc1)c1nc2ccccc2s1`, the activation (% of control) was 112% (inactive).

As for `Cc1csc2ncc(C(=O)N(Cc3ccccc3)c3ccccn3)c(=O)n12`, the activation (% of control) is 103% (inactive).

Turning to `O=C(NCc1ccco1)c1cccn2c(=O)c3c4c(sc3nc12)CCCC4`, the activation (% of control) was 87% (inactive).

`COc1ccccc1-c1nnc(SCC(=O)N2CC(C)CC(C)C2)o1` (stereo not given): the activation (% of control) was 97% (inactive).

Take `CSc1nc2sc3c(c2c(=O)[nH]1)CCc1ccccc1-3`: the activation (% of control) is 95.8% (inactive).

In the case of `COc1cc(NS(=O)(=O)c2ccc(N/C=C(\C=O)c3nc4cc(Cl)ccc4o3)cc2)nc(OC)n1`, the activation (% of control) was 93.1% (inactive).

Take `c1ccc(-c2cn3c(n2)CCc2ccc4cccnc4c2-3)cc1`: the activation (% of control) is 94.3% (inactive).

For the compound `CCCCC(=O)Nc1nc(C)c(-c2csc(Nc3ccc(Cl)cc3)n2)s1`, the activation (% of control) was 102% (inactive).

In the case of `Cn1nc(-c2ccc(Cl)cc2)c2cc(C(=O)NCc3ccco3)sc21`, the activation (% of control) is 94.9% (inactive).

With `Cc1ccc(Nc2nc(-c3sc(NC(=O)c4ccccc4)nc3C)cs2)cc1`, the activation (% of control) was 105% (inactive).

For `Cc1ccc(S(=O)(=O)Nc2nc3ccccc3nc2N2CCc3ccccc3C2)cc1`, the activation (% of control) is 105% (inactive).

Take `CC(=O)Nc1ccc(NC(=O)COc2ccccc2C(=O)Nc2cccc(Cl)c2Cl)cc1`: the activation (% of control) was 100% (inactive).

On to `CCOc1ccc(C2c3[nH]c4ccccc4c3CCN2Cc2cn(CC)nc2C)cc1` (stereo not given), for which the activation (% of control) was 112% (inactive).

Take `CCCS(=O)(=O)Nc1c(C(=O)O)[nH]c2ccccc12`: the activation (% of control) was 94.9% (inactive).

For the compound `COc1ccccc1C1C2=C(COC2=O)Nc2cc3c(cc21)OCO3` (stereo not given), the activation (% of control) was 116% (inactive).

For the compound `C=CCn1c(-c2ccccc2OCC)n[nH]c1=S`, the activation (% of control) is 112% (inactive).

Turning to `Cc1ccc(-c2cc(C(=O)Nc3nn[nH]n3)c3ccccc3n2)c(C)c1`, the activation (% of control) was 97.5% (inactive).

Consider `Cc1nc(N=C(N)N)nc2c(C)cccc12`, for which the activation (% of control) was 104% (inactive).

Take `Cc1ccc(C2=NN(C)c3nc4ccccc4n3C2)cc1`: the activation (% of control) is 101% (inactive).

With `CCOC(=O)N1CCN(CC(=O)Nc2cc(C)nn2-c2nc3ccccc3s2)CC1`, the activation (% of control) is 101% (inactive).

Take `COC(=O)c1[nH]c2ccccc2c1NS(=O)(=O)c1ccc(OC)cc1OC`: the activation (% of control) was 92.3% (inactive).

For `Fc1ccc2nc(-c3ccccc3)nc(SCc3nnc(-c4ccccc4)o3)c2c1`, the activation (% of control) was 96.5% (inactive).

For the compound `COc1cccc(/C=C(/CC(=O)Nc2ccc(N3CCOCC3)cc2)c2nc3ccccc3s2)c1`, the activation (% of control) was 99.9% (inactive).

`C/C(=N\c1nc2ccccc2n1C)c1cc(Cl)ccc1O`: the activation (% of control) was 92.8% (inactive).

On to `COCCCNc1nc2c(-c3cccc(C(F)(F)F)c3)nnn2c2ccccc12`, for which the activation (% of control) was 98.4% (inactive).

For the compound `COc1ccc(-c2c3c(=O)n(C)c(=O)n(C)c3cn2-c2cccc(OC)c2)cc1`, the activation (% of control) was 101% (inactive).

On to `O=C(O)CSCc1nc2ccccc2s1`, for which the activation (% of control) was 120% (active).

As to `COc1ccc([N+](=O)[O-])cc1C1NN=C(c2cccc3ccccc23)S1` (stereo not given), the activation (% of control) is 120% (inactive).

Regarding `COc1ccc(NC(=O)ON=C2c3ccccc3-c3ccccc32)cc1`, the activation (% of control) is 107% (inactive).

As for `Cc1ccc(OCc2nnc(SC3CCc4ccccc4C3=O)n2C)cc1` (stereo not given), the activation (% of control) was 132% (active).

Consider `CSCCC(NC(=O)c1ccco1)C(=O)OCC(=O)Nc1ncc(Cl)c(C)c1Cl` (stereo not given), for which the activation (% of control) is 105% (inactive).

Regarding `CCSc1nnc(-c2cc3c(s2)-c2ccccc2CC3)o1`, the activation (% of control) was 132% (active).

Regarding `Oc1cccc2ccc(/C=C/c3ccc(Br)s3)nc12`, the activation (% of control) is 103% (inactive).

As to `Cc1cccc(N(CC(=O)N=Nc2c(O)[nH]c3ccccc23)S(C)(=O)=O)c1C`, the activation (% of control) is 107% (inactive).

Regarding `O=c1[nH]c(CSc2ncc(-c3ccc(F)cc3)n2Cc2ccco2)nc2ccccc12`, the activation (% of control) was 100% (inactive).

Consider `Cc1nc2ccccc2cc1O`, for which the activation (% of control) is 87.9% (inactive).

For the compound `COc1cc(OC)cc(C(=O)N[C@H](C(=O)Nc2nc3ccccc3[nH]2)C(C)C)c1`, the activation (% of control) is 109% (inactive).

`Oc1cccc(C2c3[nH]c4ccccc4c3CCN2Cc2cnn(-c3ccccc3)c2)c1` (stereo not given): the activation (% of control) was 93.5% (inactive).

For the compound `N#Cc1c(C(F)(F)F)cc(-c2ccc(Cl)cc2)nc1SCC(=O)O`, the activation (% of control) was 113% (inactive).

Take `COc1nc(N=C(N)N)nc2c(C)cccc12`: the activation (% of control) is 102% (inactive).

`COc1ccccc1-c1nnc(NC(=O)c2ccc3ncsc3c2)o1`: the activation (% of control) is 137% (active).
